# Measurements: ChEMBL document CHEMBL3988442, “University of Dundee, Small-Polar-MMV Screening Library” (2021)
# Target: T1, Aspartate--tRNA(Asp/Asn) ligase (Mycobacterium tuberculosis (strain ATCC 25618 / H37Rv)) (UniProt P9WFW3); further: in the data most compounds retested in dose-response had high values
# T1 sequence (whole entry): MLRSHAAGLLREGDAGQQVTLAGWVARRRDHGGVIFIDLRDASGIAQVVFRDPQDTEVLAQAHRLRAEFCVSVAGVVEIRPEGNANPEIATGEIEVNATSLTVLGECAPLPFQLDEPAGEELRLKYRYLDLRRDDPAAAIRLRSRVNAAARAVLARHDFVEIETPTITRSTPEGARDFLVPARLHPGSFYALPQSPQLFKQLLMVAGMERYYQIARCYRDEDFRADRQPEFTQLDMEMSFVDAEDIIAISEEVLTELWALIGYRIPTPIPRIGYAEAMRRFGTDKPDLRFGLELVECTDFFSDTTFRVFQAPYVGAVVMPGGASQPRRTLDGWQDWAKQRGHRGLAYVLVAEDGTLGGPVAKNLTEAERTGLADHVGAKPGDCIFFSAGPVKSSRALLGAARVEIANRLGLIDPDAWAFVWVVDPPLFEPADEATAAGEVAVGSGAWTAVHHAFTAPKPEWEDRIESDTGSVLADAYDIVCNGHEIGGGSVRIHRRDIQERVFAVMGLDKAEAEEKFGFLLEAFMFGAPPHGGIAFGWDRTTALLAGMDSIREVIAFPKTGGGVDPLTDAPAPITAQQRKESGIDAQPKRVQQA
# Assay: Assay for Asp RNA synthetase-1 from Mycobacterium tuberculosis
# Type: functional
# Parameters: scale not given: direction of the effect not stated beside the values
# Conditions: 30 µM
row,SMILES,Percent Effect [%]
1,c1ccc(-c2ccc3nc(C4CCN(CC5CC5)CC4)nn3c2)cc1,1.41
2,CC(c1nc(C2CC2)no1)N1CCN(Cc2ccccc2F)CC1 (stereo not drawn),-7.52
3,NC(=O)c1cnn2c1NCC(CNCCCOc1ccccc1F)C2 (stereo not drawn),-0.278
4,COc1ccc(CN2CCC3(CC(=O)N(c4cncnc4)C3)C2)cc1 (stereo not drawn),0.382
5,O=C(CCNc1ncccn1)NCCc1ccn(-c2ccccc2)n1,-3.01
6,CN(CCc1ccccc1)C1CCCN(Cc2nccn2C)C1 (stereo not drawn),0.357
7,Cc1ccc(N2CCCC(NCC(=O)NC3CCOCC3)C2)nn1 (stereo not drawn),5.08
8,CCN1CCN(C(=O)c2nc(C)n(-c3ccccc3Cl)n2)CC1,-3.15
9,Cn1ccc(CN2CCC(OCCc3ccccc3)CC2)cc1=O,2.67
10,COCCN1CCN(C(C)C(=O)Nc2ccnn2C(C)C)CC1 (stereo not drawn),0.69
11,C=C(C)COCCNC(=O)C1CCCN1C(C)=O (stereo not drawn),-3.43
12,COC(=O)c1ccccc1NC(=O)c1nc2ccccc2n(C)c1=O,2.38
13,CCc1nc(CN2CCCC(NCc3cnn(C(C)(C)C)c3)C2)no1 (stereo not drawn),-3.23
14,O=C1CO[C@@H]2CN(CC3CCOCC3)C[C@H]2N1CC1CC1,14.8
15,COc1ccc(-c2nccnc2C2CCN(C(C)=O)CC2)cc1,0.0149
16,CCOC(=O)c1sc2ccsc2c1CNC(=O)C(C)(C)C#N,0.67
17,Cc1ccc(S(=O)(=O)NC(=O)c2cccc(OCC(N)=O)c2)s1,2.86
18,O=C(NCCn1nc2ccccn2c1=O)c1cccc2[nH]ncc12,-0.633
19,COc1cccc2c1ccn2CCNC(=O)C(C)C,6.33
20,Cn1cccc1C(=O)N1CCc2ncnc(N3CCCC3)c2CC1,-0.927

row,SMILES,Percent Effect [%]
1,CN1CC(c2ccccc2)CC12CCN(C(=O)c1c(Cl)cnn1C)CC2 (stereo not drawn),-1.22
2,COCc1cc(NCc2cc(F)ccc2F)n2nccc2n1,7.1
3,c1ccc(C(OCCNC2CCc3ncnn3C2)c2ccccc2)cc1 (stereo not drawn),2.94
4,Cc1cc(C(=O)N2CCCCC2C)ccc1NCC(=O)N1CCOCC1 (stereo not drawn),-12.3
5,CN(C)c1ncccc1CNC(=O)N1CCCC1CN1CCCCC1 (stereo not drawn),-2.19
6,C[C@H]1C[C@H]2CN(C(=O)c3ccncn3)CC[C@H]2O1,-0.436
7,Cc1cnn(CC2CCCCN2CC(=O)NCc2ccccn2)c1 (stereo not drawn),-0.659
8,NC(=O)COc1cccc(C(=O)Nc2cnc3n2CCCC3)c1,-0.557
9,Cc1nc[nH]c1CN(C)CC1CCCN(CCc2ccc(Cl)cc2)C1 (stereo not drawn),4.6
10,Cc1cccc(CNC(=O)CNc2cc(CO)ccc2Cl)c1,5.12
11,COCCCNc1nccc(-c2c[nH][nH]c2=O)n1,6.51
12,CC(C)CCN1CC2(CCCN(C(=O)c3cscn3)C2)CCC1=O (stereo not drawn),8.2
13,O=C(Cc1ccc(O)c(Cl)c1)N1CCCCC1CCn1cccn1 (stereo not drawn),-0.725
14,CCC(CC)c1cc(CNC(=O)N2CCOC(C)C2)on1 (stereo not drawn),-0.437
15,Cc1ccccc1-c1cc(C(=O)N2CCn3c(C)nnc3C2)[nH]n1,-2.28
16,Cc1noc([C@@H]2CCCN2C(=O)C2CCN(C(=O)C3CCC3)CC2)n1,6.9
17,COCc1ccc(CN2CCC(O)(Cn3ccc4ncccc43)CC2)o1,0.485
18,CN(Cc1ccco1)[C@@H]1CN(C(=O)c2ccnnc2)C[C@@H]2CCCO[C@@H]21,-5.22
19,CCOCCCNC(=O)c1cc(C(C)C)nc(N2CCCCCC2)n1,1.1

# Target: Shiga toxin 2 (Escherichia coli O157:H7) (UniProt P09385+P09386)
# Assay: E. coli 0.157:H7 Shiga Toxin SOP - stx2 screening assay
# Type: functional
# Parameters: scale not given: direction of the effect not stated beside the values
# Conditions: 30 µM
row,SMILES,Percent Effect [%]
1,c1ccc(-c2ccc3nc(C4CCN(CC5CC5)CC4)nn3c2)cc1,-51.6
2,CC(c1nc(C2CC2)no1)N1CCN(Cc2ccccc2F)CC1 (stereo not drawn),8.03
3,NC(=O)c1cnn2c1NCC(CNCCCOc1ccccc1F)C2 (stereo not drawn),17.4
4,COc1ccc(CN2CCC3(CC(=O)N(c4cncnc4)C3)C2)cc1 (stereo not drawn),-11.8
5,O=C(CCNc1ncccn1)NCCc1ccn(-c2ccccc2)n1,-46.2
6,CN(CCc1ccccc1)C1CCCN(Cc2nccn2C)C1 (stereo not drawn),-0.197
7,Cc1ccc(N2CCCC(NCC(=O)NC3CCOCC3)C2)nn1 (stereo not drawn),-27.9
8,CCN1CCN(C(=O)c2nc(C)n(-c3ccccc3Cl)n2)CC1,0.607
9,Cn1ccc(CN2CCC(OCCc3ccccc3)CC2)cc1=O,8.32
10,COCCN1CCN(C(C)C(=O)Nc2ccnn2C(C)C)CC1 (stereo not drawn),-2.27
11,C=C(C)COCCNC(=O)C1CCCN1C(C)=O (stereo not drawn),-6.8
12,COC(=O)c1ccccc1NC(=O)c1nc2ccccc2n(C)c1=O,-9.47
13,CCc1nc(CN2CCCC(NCc3cnn(C(C)(C)C)c3)C2)no1 (stereo not drawn),2.93
14,O=C1CO[C@@H]2CN(CC3CCOCC3)C[C@H]2N1CC1CC1,5.99
15,COc1ccc(-c2nccnc2C2CCN(C(C)=O)CC2)cc1,12
16,CCOC(=O)c1sc2ccsc2c1CNC(=O)C(C)(C)C#N,16.1
17,Cc1ccc(S(=O)(=O)NC(=O)c2cccc(OCC(N)=O)c2)s1,-20.2
18,O=C(NCCn1nc2ccccn2c1=O)c1cccc2[nH]ncc12,-25.7
19,COc1cccc2c1ccn2CCNC(=O)C(C)C,-17
20,Cn1cccc1C(=O)N1CCc2ncnc(N3CCCC3)c2CC1,-8.7

row,SMILES,Percent Effect [%]
1,CN1CC(c2ccccc2)CC12CCN(C(=O)c1c(Cl)cnn1C)CC2 (stereo not drawn),17
2,COCc1cc(NCc2cc(F)ccc2F)n2nccc2n1,-13.4
3,c1ccc(C(OCCNC2CCc3ncnn3C2)c2ccccc2)cc1 (stereo not drawn),-14.7
4,Cc1cc(C(=O)N2CCCCC2C)ccc1NCC(=O)N1CCOCC1 (stereo not drawn),-49.1
5,CN(C)c1ncccc1CNC(=O)N1CCCC1CN1CCCCC1 (stereo not drawn),-17.9
6,C[C@H]1C[C@H]2CN(C(=O)c3ccncn3)CC[C@H]2O1,-34.2
7,Cc1cnn(CC2CCCCN2CC(=O)NCc2ccccn2)c1 (stereo not drawn),0.25
8,NC(=O)COc1cccc(C(=O)Nc2cnc3n2CCCC3)c1,-2.86
9,Cc1nc[nH]c1CN(C)CC1CCCN(CCc2ccc(Cl)cc2)C1 (stereo not drawn),-62.7
10,Cc1cccc(CNC(=O)CNc2cc(CO)ccc2Cl)c1,0.559
11,COCCCNc1nccc(-c2c[nH][nH]c2=O)n1,-55.9
12,CC(C)CCN1CC2(CCCN(C(=O)c3cscn3)C2)CCC1=O (stereo not drawn),-13.4
13,O=C(Cc1ccc(O)c(Cl)c1)N1CCCCC1CCn1cccn1 (stereo not drawn),-11.4
14,CCC(CC)c1cc(CNC(=O)N2CCOC(C)C2)on1 (stereo not drawn),-11.9
15,Cc1ccccc1-c1cc(C(=O)N2CCn3c(C)nnc3C2)[nH]n1,-13.5
16,Cc1noc([C@@H]2CCCN2C(=O)C2CCN(C(=O)C3CCC3)CC2)n1,-35.4
17,COCc1ccc(CN2CCC(O)(Cn3ccc4ncccc43)CC2)o1,-34.6
18,CN(Cc1ccco1)[C@@H]1CN(C(=O)c2ccnnc2)C[C@@H]2CCCO[C@@H]21,-5.91
19,CCOCCCNC(=O)c1cc(C(C)C)nc(N2CCCCCC2)n1,-56.1
